# Experimental data: article PMC4336329 (PLoS ONE, 2015)
# In all, about 310,000 compounds went through this assay and about 14,000 (4.5%) showed an effect of 50% or more. The effect is printed as a negative number. Shown is part of a subset that was picked to be rich in strong results.
# Biological target: human ether-à-go-go-related gene (hERG) potassium channel (human, UniProt Q12809)
# Test: primary screen, population patch clamp on CHO cells stably expressing hERG; higher = less effect of the substance
# 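Also: peak tail current of the secondary pulse compared with the same well before compound.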
# Sequence of human ether-à-go-go-related gene (hERG) potassium channel (Q12809 whole entry, looked up): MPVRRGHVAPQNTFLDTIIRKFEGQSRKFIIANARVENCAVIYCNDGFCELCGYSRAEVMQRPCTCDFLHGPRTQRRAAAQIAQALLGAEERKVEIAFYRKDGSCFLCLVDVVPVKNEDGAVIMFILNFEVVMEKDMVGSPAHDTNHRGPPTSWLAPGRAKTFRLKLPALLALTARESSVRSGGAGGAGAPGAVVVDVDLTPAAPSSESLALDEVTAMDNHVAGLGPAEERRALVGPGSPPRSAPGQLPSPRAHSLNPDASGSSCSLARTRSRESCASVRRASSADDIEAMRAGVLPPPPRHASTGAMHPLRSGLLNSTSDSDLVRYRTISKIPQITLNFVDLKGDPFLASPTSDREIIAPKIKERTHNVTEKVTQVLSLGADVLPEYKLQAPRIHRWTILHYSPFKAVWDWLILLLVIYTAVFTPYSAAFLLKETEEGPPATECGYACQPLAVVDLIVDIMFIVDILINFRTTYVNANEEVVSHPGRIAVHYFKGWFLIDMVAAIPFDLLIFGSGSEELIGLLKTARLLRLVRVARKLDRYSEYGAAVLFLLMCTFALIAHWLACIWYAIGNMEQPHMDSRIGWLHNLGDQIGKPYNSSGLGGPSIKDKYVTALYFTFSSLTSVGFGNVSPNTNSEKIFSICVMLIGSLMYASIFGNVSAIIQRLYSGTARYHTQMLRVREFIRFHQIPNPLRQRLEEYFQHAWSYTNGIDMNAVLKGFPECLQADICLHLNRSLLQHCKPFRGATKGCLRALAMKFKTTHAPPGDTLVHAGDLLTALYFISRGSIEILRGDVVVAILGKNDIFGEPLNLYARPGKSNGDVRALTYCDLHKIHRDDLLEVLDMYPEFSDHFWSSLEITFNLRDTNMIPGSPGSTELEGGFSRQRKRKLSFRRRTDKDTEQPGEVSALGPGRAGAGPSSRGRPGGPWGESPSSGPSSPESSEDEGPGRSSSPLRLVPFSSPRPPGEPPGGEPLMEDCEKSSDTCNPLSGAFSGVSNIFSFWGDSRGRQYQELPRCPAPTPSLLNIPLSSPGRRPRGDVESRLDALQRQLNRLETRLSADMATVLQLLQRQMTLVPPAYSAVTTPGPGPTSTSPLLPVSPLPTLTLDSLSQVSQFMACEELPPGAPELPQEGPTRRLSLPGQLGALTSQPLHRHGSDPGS
row,SMILES,"hERG current change (%, negative = inhibition) at 10uM"
1,CCc1c(C)nc2ncnn2c1Nc1ccc(C)cc1,-5.65%
2,O=[N+]([O-])c1ccc2sc(SCc3nc4ccccn4c3Br)nc2c1,20.2%
3,CCNc1nc2[nH]c(=O)c3c(c2s1)OC(N)=C(C#N)C3c1ccc(C)cc1 (stereo not drawn),1.97%
4,O=C(CSc1nnc(-c2cccs2)o1)N1CCCCC1,2.99%
5,CN(Cc1nc(-c2cccs2)no1)CC1(N2CCOCC2)CCCCC1,-24.2%
6,c1coc(CNc2c3c(nc4ncnn24)CCC3)c1,-29.6%
7,CCn1ncc([C@@H]2C[C@H]3CN(Cc4cccc(Cl)c4)C(=O)[C@]34CCCN24)c1C,-33%
8,CCC(=O)Nc1ccc(OCc2nc3ccccc3s2)cc1,21.1%
9,CCN(CC)S(=O)(=O)c1ccc(NC(=O)CO/N=C(\N)c2ccccc2)cc1,-16.6%
10,O=C(O)/C=C/C(=O)N1CCN(Cc2ccc3c(c2)OCO3)CC1,4.54%
11,CCSc1ccc2nnc(-c3cccc(F)c3)n2n1,-33.6%
12,CCCN1C(=O)/C(=c2\s/c(=C3\C=Cc4ccccc4N3CC)c(=O)n2-c2ccccc2)SC1=S,8.95%
13,COc1cc(/C=N/NC(=O)CCc2ccccc2)ccc1O,-1.02%
14,CN1CCN(S(=O)(=O)c2cccc([N+](=O)[O-])c2)CC1,18.7%
15,CC#CCC(CC#CC)c1nc2ccccc2c(=O)n1N,-1.36%
16,CCOC(=O)c1cnc(SCC(=O)Nc2ccc(NC(C)=O)c(OC)c2)nc1N,2.44%
17,CCOC(=O)C1(Cc2ccc(OC)cc2)CCN(S(C)(=O)=O)CC1,25.6%
18,CCC1CCCCN1C(=O)Nc1cccc(NC(=O)N2CCCCC2CC)c1 (stereo not drawn),9.57%
19,O=C(Oc1ccnc2cc(Cl)ccc12)N1CCOCC1,-1.74%
20,Cc1cccc(-n2nc([N+](=O)[O-])c(N3CCN(C(=O)c4ccco4)CC3)[n+]2[O-])c1,-68.7%
21,Cc1cc(C)cc(NC(=O)C(=O)NCCc2c[nH]c3ccccc23)c1,14.9%
22,O=C(C1=C[C@@H](C2CCCCC2)C[C@@H](OCCCCO)O1)N1CCN(Cc2ccccc2)CC1,-50.1%

row,SMILES,"hERG current change (%, negative = inhibition) at 10uM"
1,OC(CNC1CCCCC1)C(F)(F)F (stereo not drawn),-2.73%
2,CCCCN(C)CCNC(=O)c1cc2c(-c3cccc(OC)c3)nn(C)c2s1,-49.5%
3,CC(C)N1CCC(N2CCN(C3CCCCC3)CC2CCO)CC1 (stereo not drawn),18.9%
4,O=C(Nc1ccccc1)Nc1ccncc1,6.4%
5,COc1ccc(N2CC(C(=O)Nc3ccccc3C(=O)NC3CC3)CC2=O)cc1 (stereo not drawn),-38.8%
6,CCCc1nc2c(sc3nc4c(cc32)COC(C)(C)C4)c(=O)n1CCN(CC)CC,-17.8%
7,Cc1cccc(OCCCC(=O)NCc2ccco2)c1,2.27%
8,COc1ccccc1CCN1CCCC(CN(C)Cc2ccc(OCCO)cc2)C1 (stereo not drawn),-40.8%
9,CC(=O)c1ccc(OCC(O)CN2CCN(CCN3C(=O)c4cccc5cccc(c45)C3=O)CC2)cc1.Cl (stereo not drawn),-34.1%
10,COC(=O)c1cc(O)cc(OC)c1C(=O)c1c(O)cc(C)cc1O,4.87%
11,Cc1ccc(NC(=O)/C=C/C(=O)O)c([N+](=O)[O-])c1,-67%
12,Cc1csc(=O)n1CCC(=O)OCc1nnc(-c2ccccc2)o1,-8.45%
13,Cc1ccc(-n2nnc3c(=O)n(CC(=O)N4CCOCC4)cnc32)cc1,-3.25%
14,O=[N+]([O-])c1cccc(S(=O)(=O)N2CCC(c3nc(-c4ccncc4)no3)CC2)c1,1.54%
15,COc1ccc2nc(SCCN(C)C)[nH]c2c1.Cl,12.3%
16,CCC1Oc2ccccc2N(CC(=O)NCCCN2CCN(c3ccc(OC)cc3)CC2)C1=O (stereo not drawn),-50.4%
17,Cc1ccc(C(=O)c2cc([N+](=O)[O-])ccc2N2CC(C)OC(C)C2)cc1 (stereo not drawn),-0.127%
18,C=CCNC(=O)c1nn2cccnc2c1Cl,12.7%
19,CCOC(=O)c1c(CSc2ccsc2)n(C)c2cc(Br)c(O)c(CN(C)C)c12.Cl,-84.2%
20,Cl.c1ccc2c(Nc3ccc4c(c3)OCCO4)c3c(nc2c1)CCC3,-52.3%
21,O=C(CSc1nnc2scc(-c3ccccc3)n12)NCc1ccc2c(c1)OCO2,-21.1%
22,Cc1c(/C=N/NC(N)=O)c2ccccn2c1C(=O)c1ccncc1.Cl,-54.9%

row,SMILES,"hERG current change (%, negative = inhibition) at 10uM"
1,CC(=C1C(=O)c2ccccc2C1=O)N1CCN(c2ccccn2)CC1,-28.3%
2,N#C/C(=C\c1cc2c(cc1Br)OCO2)c1ccc(C(=O)O)cc1,13.2%
3,N#CC1=C(N)Oc2n[nH]c(-c3cccs3)c2C1C1CCCCC1 (stereo not drawn),8.73%
4,Cc1c(NC(=O)C2CC(c3ccc(F)cc3)=NO2)c(=O)n(-c2ccccc2)n1C (stereo not drawn),-3.93%
5,CCCCN(CCCC)S(=O)(=O)c1ccc(NC(=O)CN2CCOCC2)cc1,-53.6%
6,COc1cccc(CN(C(=O)COc2ccccc2[N+](=O)[O-])C2CCS(=O)(=O)C2)c1 (stereo not drawn),-42%
7,O=C1CC(c2ccco2)Cc2nc(N3CCc4ccccc4C3)ncc21 (stereo not drawn),-20.7%
8,CC(C)(C)NC(=O)/C(=C\c1ccccc1F)NC(=O)c1ccc([N+](=O)[O-])cc1,-35.3%
9,CN1CCN(c2ccc(-c3cccc(NC(=O)COc4ccccc4)c3)nn2)CC1,-35.9%
10,COC(=O)c1sc(N2C(=O)C(O)=C(C(=O)c3ccc(C)o3)C2c2ccco2)nc1C (stereo not drawn),-4.73%
11,CCN1CCN(c2ncc(C(=O)Nc3c(F)cc(F)cc3Br)c3ccccc23)CC1,-60%
12,CN(Cc1nccs1)C(=O)C1CCC(=O)N(CCc2cccc(F)c2)C1 (stereo not drawn),-12.4%
13,Cc1cc(Cn2nc(C(=O)NCc3cccc(C(F)(F)F)c3)cc2-c2ccccc2)on1,-57%
14,CCO[C@@H]1OC(C(=O)N2CCOCC2)=C[C@H](C2CC2)[C@H]1CCCO,11.6%
15,O=C(Cn1nc(-c2cccc(Cl)c2)ccc1=O)Nc1ccccc1Br,10.7%
16,Cc1coc2cc3oc(=O)c(CCC(=O)N4C[C@H]5C[C@@H](C4)c4cccc(=O)n4C5)c(C)c3cc12,-42.5%
17,O=C(NCc1nc2ccccc2[nH]1)c1ccc([N+](=O)[O-])cc1,-38.5%
18,COCC(C)NC(=O)c1noc2c1CCc1cc(OC)ccc1-2 (stereo not drawn),-25.9%
19,O=C(COC(=O)Cc1ccccc1[N+](=O)[O-])NCC1CCCCC1,0.647%
20,COc1ccc(-n2c(=O)n(Cc3ccccc3)c(=O)c3[nH]cnc32)cc1,-17.1%
21,CCc1ccccc1NC(=O)Cn1nnc(C(=O)NCc2cccs2)c1N,13.8%
22,CCOCCNC(=O)c1ccccc1C(=O)NCCOCC,-11.1%

row,SMILES,"hERG current change (%, negative = inhibition) at 10uM"
1,CCCNC(=O)C(Cc1ccc(I)cc1)NC(=O)c1ccc(C#N)cc1 (stereo not drawn),8.48%
2,O=C(CCCC(=O)N1CCN(c2ccc([N+](=O)[O-])cc2)CC1)c1ccccc1,-72%
3,Cl.O=C(CNC1CCN(Cc2ccccc2)CC1)Nc1ccc(S(=O)(=O)N2CCCCC2)cc1,-69.7%
4,CN(C)c1ccc(/C=N/NC(=O)C2CC2c2ccccc2)cc1 (stereo not drawn),-74.9%
5,O=S(=O)(NCc1cccnc1)c1ccc2c(c1)OCCO2,0.45%
6,CCOc1ccc(N2C(=O)C3ON(c4ccccc4)C(c4cccs4)C3C2=O)cc1 (stereo not drawn),7.35%
7,Cc1[nH]c(-c2ccc(F)cc2)cc1C(=O)N1CCN(c2ccccc2)CC1,-58.8%
8,O=C(/C=C/c1ccco1)NCC1(c2ccccc2)CCCC1,-4.49%
9,CN(Cc1nc(-c2ccncc2)no1)S(=O)(=O)c1ccc(Cl)cc1,-55.5%
10,O=C(NCCCN1CCCC1=O)C1CCN(S(=O)(=O)c2cccc(Cl)c2Cl)CC1,-18.7%
11,CC(C)(C)c1ccc(C(=O)N2CCN(Cc3ccccc3)CC2)cc1,-3.08%
12,CC(C)C(=O)N1CCN(c2ccccc2NC(=S)NC(=O)Cc2ccccc2)CC1,-4.92%
13,Nc1ccc(C(=O)N2CCN(S(=O)(=O)/C=C/c3ccccc3)CC2)cc1[N+](=O)[O-],-43.9%
14,O=C(NC(=S)Nc1cc(S(=O)(=O)N2CCOCC2)ccc1N1CCOCC1)c1ccco1,-39.4%
15,COc1ccc(/C=C/CN2CCN(Cc3ccc(F)cc3)C(CCO)C2)cc1 (stereo not drawn),-58.5%
16,CC(C)CN1C(=O)c2ccc(C(=O)Nc3ccccn3)cc2C1=O,-14.7%
17,Fc1ccc2c(c1)nnn2C1CCN(Cc2c(Cl)cccc2Cl)CC1,7.11%
18,O=C(c1cncc(Br)c1)N1CCN(c2ccc(N3CCOCC3)nn2)CC1,-2.06%
19,CC(C)CN1CCC(=O)N([C@H](CO)Cc2ccccc2)CC1,6.64%
20,COc1ccc(OC)c(CCNC(=O)C2CCN(c3ncnc4c3nc3n4CCCCC3)CC2)c1,-0.169%
21,CC(C)NC(=O)C1CCN(C2CCN(Cc3ccc4cccc(F)c4n3)CC2)CC1,-38.6%
